Assay results taken from PubChem BioAssay (NCATS).
Where “and” joins values, the source holds several entries; their conditions need not be identical. Equal entries are not always repeated. Records with an inconclusive call do not appear. Calls of active or inactive are those of the source. Unless noted, calls come from the whole dose curve; as a rule, active = well fitted curve in the direction sought with a large enough effect; inconclusive = small, poorly fitted or top-dose-only effect, or another doubt; inactive = no such curve, though single readings can be large; an effect the other way counts as inactive or inconclusive.

Experiments:
[1] = molecular target: Voltage-gated inwardly rectifying potassium channel KCNH2 (Homo sapiens) (UniProt Q12809); assay: qHTS Assay for Small Molecule Inhibitors of the Human hERG Channel Activity (AID 588834); conditions: U2OS BacMam hERG, FluxOR thallium flux fluorescence; series mostly up to 46.1 µM;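 note: lower thallium flux fluorescence means stronger hERG block; nearly all actives have a fitted effect of over 50% in size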; note: potency is the fitted concentration of half-maximal effect
Voltage-gated inwardly rectifying potassium channel KCNH2 (Homo sapiens), sequence (Q12809 whole entry, looked up): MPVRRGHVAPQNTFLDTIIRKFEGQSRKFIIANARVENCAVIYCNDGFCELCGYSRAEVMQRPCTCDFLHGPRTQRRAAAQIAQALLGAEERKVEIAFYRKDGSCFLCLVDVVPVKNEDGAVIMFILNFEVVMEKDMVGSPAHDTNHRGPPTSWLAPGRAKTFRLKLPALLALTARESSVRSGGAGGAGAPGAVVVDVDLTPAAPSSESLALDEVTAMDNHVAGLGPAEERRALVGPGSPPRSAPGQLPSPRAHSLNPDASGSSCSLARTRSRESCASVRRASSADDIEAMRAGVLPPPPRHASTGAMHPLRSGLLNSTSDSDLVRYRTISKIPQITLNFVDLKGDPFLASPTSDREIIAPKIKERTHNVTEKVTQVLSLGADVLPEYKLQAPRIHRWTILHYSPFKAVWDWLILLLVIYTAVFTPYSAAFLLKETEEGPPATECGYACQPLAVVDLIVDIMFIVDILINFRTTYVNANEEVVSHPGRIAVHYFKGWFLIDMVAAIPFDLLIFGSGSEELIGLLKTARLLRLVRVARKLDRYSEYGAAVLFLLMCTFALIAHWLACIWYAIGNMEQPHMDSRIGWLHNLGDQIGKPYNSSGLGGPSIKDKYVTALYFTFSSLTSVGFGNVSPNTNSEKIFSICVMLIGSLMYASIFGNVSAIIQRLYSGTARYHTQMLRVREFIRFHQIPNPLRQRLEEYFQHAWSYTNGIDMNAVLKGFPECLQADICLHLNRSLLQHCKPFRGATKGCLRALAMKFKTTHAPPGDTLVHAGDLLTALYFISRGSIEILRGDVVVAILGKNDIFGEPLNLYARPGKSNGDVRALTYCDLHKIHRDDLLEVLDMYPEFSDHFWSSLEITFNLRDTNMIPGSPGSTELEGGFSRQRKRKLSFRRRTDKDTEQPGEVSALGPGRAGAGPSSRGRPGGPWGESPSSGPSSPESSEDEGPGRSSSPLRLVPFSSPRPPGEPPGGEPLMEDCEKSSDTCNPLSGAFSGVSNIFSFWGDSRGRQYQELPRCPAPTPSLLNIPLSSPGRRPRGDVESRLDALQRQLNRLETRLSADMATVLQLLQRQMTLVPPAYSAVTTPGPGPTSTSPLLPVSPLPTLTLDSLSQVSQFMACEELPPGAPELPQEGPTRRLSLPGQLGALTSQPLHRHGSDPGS
Outline: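 hERG block measured as reduced thallium-dye (FluxOR) fluorescence after stimulation buffer addition, read over 2 min. Cells were hERG-BacMam-transduced U2OS exposed to compound ~10 min […]; concentration-response fitted with Hill equation for AC50.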

[2] = molecular target: Luciferin 4-monooxygenase (Photinus pyralis) (UniProt P08659); assay: Biochemical firefly luciferase enzyme assay for NPC (AID 624030); note: nearly all actives have a fitted effect of over 70% in size; note: potency is the fitted concentration of half-maximal effect; conditions: purified P. pyralis luciferase, luminescence, 5 min; series mostly up to 58.6 µM
Luciferin 4-monooxygenase (Photinus pyralis), sequence (P08659 whole entry, looked up): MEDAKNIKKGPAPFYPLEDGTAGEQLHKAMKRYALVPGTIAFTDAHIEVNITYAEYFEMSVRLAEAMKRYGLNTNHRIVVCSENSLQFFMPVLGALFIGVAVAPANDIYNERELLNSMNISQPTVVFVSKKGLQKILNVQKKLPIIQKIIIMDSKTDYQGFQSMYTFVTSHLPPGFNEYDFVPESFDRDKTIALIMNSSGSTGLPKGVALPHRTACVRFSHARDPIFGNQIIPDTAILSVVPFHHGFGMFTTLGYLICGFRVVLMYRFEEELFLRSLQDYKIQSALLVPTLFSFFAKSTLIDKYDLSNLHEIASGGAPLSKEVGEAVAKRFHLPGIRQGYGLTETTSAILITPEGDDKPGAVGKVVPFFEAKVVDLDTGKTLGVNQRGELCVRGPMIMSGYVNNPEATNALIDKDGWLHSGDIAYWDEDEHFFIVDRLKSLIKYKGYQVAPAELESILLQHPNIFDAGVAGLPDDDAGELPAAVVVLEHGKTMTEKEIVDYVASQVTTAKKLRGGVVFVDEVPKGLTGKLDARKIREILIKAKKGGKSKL
Outline: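 Direct inhibition of firefly luciferase enzyme (10 nM final, 50 mM Tris Acetate) assessed by luminescence within 5 minutes. Percent activity scaled between DMSO and PTC124 positive control, with concentration-effect curves classified by fit quality and response.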

[3] = S16 Schwann cell viability assay (CellTiter-Glo assay) (AID 624031); conditions: S16 rat Schwann cells viability, 24 h; series mostly up to 57.5 µM; note: nearly all actives have a fitted effect of over 70% in size; note: potency is the fitted concentration of half-maximal effect
Outline: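 CellTiter-Glo ATP luminescence counter-screen in untransfected S16 rat Schwann cells, 24h compound exposure at 37 degree Celsius after overnight seeding (500-750 cells/well); response scaled between cell-free wells and DMSO (0% activity), curves classed by r2 and magnitude.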

[4] = S16 Schwann cell PMP22 intronic element firefly luciferase assay (AID 624032); conditions: S16 rat Schwann cells, PMP22 element FLuc, 24 h; series mostly up to 57.5 µM; note: nearly all actives have a fitted effect of over 30% in size; note: potency is the fitted concentration of half-maximal effect
Outline: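 Luciferase reporter of PMP22 intronic-element expression in stably transfected S16 rat Schwann cells, read by ONE-Glo luminescence after 24 h compound exposure at 37 C. Activity scaled between DMSO (0%) and positive-control PTC124; concentration-effect curves quality-classified.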

[5] = S16 Schwann cell PMP22 intronic element beta-lactamase assay (AID 624044; calls by dose curve;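 note: 0% = DMSO and -100% = potassium clavulanate positive control; nearly all actives have a fitted effect of over 15% in size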); conditions: S16 rat Schwann cells, PMP22 element beta-lactamase FRET, 24 h; ratio activity, negative = inhibition: at 38.3 µM (top of the series) unless noted
Outline: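 Beta-lactamase reporter under a PMP22 intronic regulatory element in stable S16 rat Schwann cells; 24 h compound exposure. 460 nm blue signal normalized between DMSO (0%) and potassium clavulanate, with 535 nm FRET tracking viability; curves classed by r2 and response.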

Cc1cc(-c2ccc(N=Nc3ccc4c(S(=O)(=O)O)cc(S(=O)(=O)O)c(N)c4c3O)c(C)c2)ccc1N=Nc1ccc2c(S(=O)(=O)O)cc(S(=O)(=O)O)c(N)c2c1O
inactive: Potency [1] | Potency [3]
active: Potency [2] 28.7 µM and 14.4 µM | Potency [4] 8.09 µM

COC(=O)[C@@H](N)CS
inactive: Potency [1] | Potency [2] | Potency [3] | Potency [4]

N[C@H](CC(=O)O)C(=O)O
inactive: Potency [1] | Potency [2] | Potency [3] | Potency [4]

O=C(Nc1ccc(O)cc1)c1ccccc1O
inactive: Potency [1] | Potency [3] | Potency [4]
active: Potency [2] 14.4 µM

Cc1cc(C(=O)NCCc2ccc(S(=O)(=O)NC(=O)NN3CCCCCC3)cc2)no1
inactive: Potency [1] | Potency [2] | Potency [3] | Potency [4]

CC(C)(C)CC(C)(C)c1cc(Cc2cc(C(C)(C)CC(C)(C)C)cc(-n3nc4ccccc4n3)c2O)c(O)c(-n2nc3ccccc3n2)c1
inactive: Potency [1] | Potency [2] | Potency [3] | Potency [4]

CN=C1C=CC(=C(c2ccc(N(C)C)cc2)c2ccc(N(C)C)cc2)C=C1
active: Potency [1] 4.47 µM | Potency [2] 14.4 µM | Potency [3] 10.2 µM | Potency [4] 14.4 µM

CC1C(=O)CC2C3(C)CCC2(C(C)C(=O)O)C(=O)C13 (stereo not drawn)
inactive: Potency [1] | Potency [2] | Potency [3] | Potency [4]

CCCc1ccc(C(=O)O)cc1
inactive: Potency [1] | Potency [2] | Potency [3] | Potency [4]

C[Se]CC[C@H](N)C(=O)O
inactive: Potency [1] | Potency [2] | Potency [3] | Potency [4]

O=P(O)(O)CP(=O)(O)O
inactive: Potency [1] | Potency [2] | Potency [3] | Potency [4]

CCOc1ccc(S(=O)(=O)O)c2cccnc12
inactive: Potency [1] | Potency [2] | Potency [3] | Potency [4]

Cc1cccc(C)c1NC(=O)C1CCCCN1C (stereo not drawn)
inactive: Potency [1] | Potency [2] | Potency [3] | Potency [4]

CC1(O)CCC(C(C)(C)O)CC1 (stereo not drawn)
inactive: Potency [1] | Potency [2] | Potency [3] | Potency [4]

CC(C)c1ncc([N+](=O)[O-])n1C
inactive: Potency [1] | Potency [2] | Potency [3] | Potency [4]

Nc1nc(=O)n([C@@H]2CS[C@H](CO)O2)cc1F
inactive: Potency [1] | Potency [2] | Potency [3] | Potency [4]

NC(=O)[C@H]1O[C@@H](O)[C@H](O)[C@@H](O)[C@@H]1O
inactive: Potency [1] | Potency [2] | Potency [3] | Potency [4]

CCCCCCOC(=O)c1cccnc1
inactive: Potency [1] | Potency [2] | Potency [3] | Potency [4] | ratio activity, negative = inhibition [5] 2.38%

O=P(O)(O)OC[C@H]1O[C@](O)(COP(=O)(O)O)[C@@H](O)[C@@H]1O
inactive: Potency [1] | Potency [2] | Potency [3] | Potency [4] | ratio activity, negative = inhibition [5] 3.08%

CC(C)CCCC(C)NC(C)C (stereo not drawn)
inactive: Potency [1] | Potency [2] | Potency [3] | Potency [4] | ratio activity, negative = inhibition [5] 5.39%

CC/C=C\C/C=C\C/C=C\C/C=C\C/C=C\CCCC(=O)O
inactive: Potency [1] | Potency [2] | Potency [3] | Potency [4] | ratio activity, negative = inhibition [5] 1.33%

CC1CC(OC(=O)C(O)c2ccccc2)CC(C)(C)C1 (stereo not drawn)
inactive: Potency [1] | Potency [2] | Potency [3] | Potency [4] | ratio activity, negative = inhibition [5] -3.78%

CC(=O)Nc1ccc(OC(C)=O)cc1
inactive: Potency [1] | Potency [2] | Potency [3] | Potency [4] | ratio activity, negative = inhibition [5] -15.5%
